{"source": "PubChem BioAssay (NCATS)", "note": "Activity calls are given as the source filed them. No rule for the calls is given here. Potency is read from the fitted curve at half-maximal effect."}
{"test_system": "HIV-1 nucleocapsid protein NCp7 (binding to TG oligonucleotide)", "assay": "HIV Nucleocapsid (AID 346);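 also: potency is for inhibitors that block NC binding and lower polarization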", "conditions": "HIV-1 NC / fluorescein-TGTGTGTG probe, fluorescence polarization", "procedure,_shortened": "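10 nM TG4xF probe with 100 nM nucleocapsid protein in high-salt Hepes pH 7.5 (250mM NaCl) containing 1uM ZnCl2 and reducing agents. Compound inhibition of binding was read as fluorescein polarization after 1 hr at room temperature.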"}
{"compound": "c1ccc(CNc2ncnc3ccc(-c4ccoc4)cc23)cc1", "Potency": "> 20 µM (inactive)"}
{"compound": "CN(C)C(=O)c1ccc(-c2cncnc2NCc2cccnc2)cc1", "Potency": "> 20 µM (inactive)"}
{"compound": "CC(C)CN1CCC2(CC1)CCN(S(=O)(=O)c1ccccc1)CC2", "Potency": "> 20 µM (inactive)"}
{"compound": "COC(=O)N1CCC2(CC1)CN(C(=O)Nc1ccc(OC)cc1)C2", "Potency": "> 20 µM (inactive)"}
{"compound": "COc1ccc(-c2nc3cnc(Nc4cccc(OC)c4)nc3n(C3CC3)c2=O)cc1", "Potency": "15.7 µM (inactive)"}
{"compound": "O=C(Nc1ccccc1)N1CCC2(CC1)CCN(C(=O)c1ccncc1)CC2", "Potency": "> 20 µM (inactive)"}
{"compound": "CN1CCN(c2ncncc2-c2ccc(C(=O)N(C)C)cc2)CC1", "Potency": "> 20 µM (inactive)"}
{"compound": "COc1ccccc1CN1CC2(CCN(S(=O)(=O)c3ccccc3)CC2)C1", "Potency": "> 20 µM (inactive)"}
{"compound": "COc1cccc(Cn2c(=O)c(-c3cccs3)nc3cnc(OC)nc32)c1", "Potency": "> 20 µM (inactive)"}
{"compound": "COc1ccc(-n2c(=O)c(-c3ccc(F)cc3)nc3cnc(N4CCOCC4)nc32)cc1", "Potency": "> 20 µM (inactive)"}
{"compound": "CC(=O)N1CCC2(CC1)CN(c1ccncc1)C2", "Potency": "> 20 µM (inactive)"}
{"compound": "COCCn1c(=O)c(-c2ccccc2)nc2cnc(Nc3cccc(OC)c3)nc21", "Potency": "> 20 µM (inactive)"}
{"compound": "COc1ncc2nc(-c3cccs3)c(=O)n(Cc3cccs3)c2n1", "Potency": "> 20 µM (inactive)"}
{"compound": "c1ccc(Nc2ncncc2-c2ccoc2)cc1", "Potency": "> 20 µM (inactive)"}
{"compound": "COc1cccc(-c2cc(NCc3ccc(OC)cc3OC)ncn2)c1", "Potency": "> 20 µM (inactive)"}
{"compound": "CC(C)CN1CCC2(CC1)CCN(C(=O)c1cccc(F)c1)CC2", "Potency": "> 20 µM (inactive)"}
{"compound": "O=C(Nc1cccc(F)c1)N1CC[C@@]2(CCCN(C(=O)c3cnccn3)C2)C1", "Potency": "> 20 µM (inactive)"}
{"compound": "COc1cccc(Cn2c(=O)c(C)nc3cnc(N(C)C)nc32)c1", "Potency": "> 4 µM (inactive)"}
{"compound": "O=C(c1cnccn1)N1CCC2(CC1)CCN(c1ncccn1)CC2", "Potency": "> 20 µM (inactive)"}
{"compound": "CN(C)c1ccc(-c2cc(NCc3cccnc3)ncn2)cc1", "Potency": "> 20 µM (inactive)"}
{"compound": "COc1ccccc1-c1nccc(NCc2cccs2)n1", "Potency": "> 20 µM (inactive)"}
{"compound": "O=C(c1ccncc1)N1CCC2(CC1)CCN(c1ncccn1)CC2", "Potency": "> 20 µM (inactive)"}
{"compound": "CN1CCN(c2ncc3nc(-c4cc(F)cc(F)c4)c(=O)n(Cc4cccs4)c3n2)CC1", "Potency": "> 20 µM (inactive)"}
{"compound": "COCC(=O)N1CCC2(CCN(Cc3ccccc3OC)CC2)CC1", "Potency": "> 20 µM (inactive)"}
{"compound": "Cn1cccc1C(=O)N1CCC2(CC1)CN(C(=O)Nc1ccccc1)C2", "Potency": "> 20 µM (inactive)"}
{"compound": "Cc1cnc(CNc2ncncc2-c2ccc3c(c2)OCO3)cn1", "Potency": "> 20 µM (inactive)"}
{"compound": "COc1ccc(-n2c(=O)c(-c3cccc(C#N)c3)nc3cnc(N4CCNCC4)nc32)cc1", "Potency": "> 20 µM (inactive)"}
{"compound": "CN(C)c1ncc2nc(-c3cccs3)c(=O)n(CCC#N)c2n1", "Potency": "0.319 µM (active)"}
{"compound": "COc1cccc(Cn2c(=O)c(CCc3ccccc3)nc3cnc(N4CCNCC4)nc32)c1", "Potency": "> 20 µM (inactive)"}
{"compound": "FC(F)(F)c1ccccc1-c1nc(Nc2ccncc2)c2ccccc2n1", "Potency": "> 20 µM (inactive)"}
{"compound": "CCNc1ncc2nc(-c3ccc(OC)cc3)c(=O)n(Cc3cccs3)c2n1", "Potency": "> 20 µM (inactive)"}
{"compound": "COc1ccc(CNc2ncncc2-c2ccccc2C)c(OC)c1", "Potency": "> 20 µM (inactive)"}
{"compound": "CNc1nc(-c2ccoc2)nc2ccccc12", "Potency": "> 20 µM (inactive)"}
{"compound": "O=c1c(-c2cccs2)nc2cnc(Oc3ccccc3)nc2n1C1CC1", "Potency": "> 20 µM (inactive)"}
{"compound": "COc1ccc(NC(=O)N2CC3(CCN(C(=O)c4c(C)noc4C)CC3)C2)cc1", "Potency": "> 20 µM (inactive)"}
{"compound": "COc1ccc(-c2nc3cnc(Nc4ccccc4)nc3n(C[C@H]3CCCO3)c2=O)cc1", "Potency": "> 20 µM (inactive)"}
{"compound": "O=C(Oc1ccccc1)N1CCC2(CC1)CN(c1ncccn1)C2", "Potency": "> 20 µM (inactive)"}
{"compound": "COc1cccc(Cn2c(=O)c(-c3ccc(Cl)cc3)nc3cnc(N4CCNCC4)nc32)c1", "Potency": "> 20 µM (inactive)"}
{"compound": "COC(=O)N1CCC2(CCN(C(=O)Nc3ccccc3)CC2)CC1", "Potency": "> 20 µM (inactive)"}
{"compound": "COc1ccc(Oc2ncc3nc(-c4ccc(OC)cc4)c(=O)n(C4CC4)c3n2)cc1", "Potency": "> 20 µM (inactive)"}
